In the supplement of paper PMC10849652:
Targets with a hit are over-represented here; the source holds about 7,900 in all. About 0.6% of all pairs of compound and target were hits. Unmarked numbers belong to inactive results.

Compound: CC(C)N(C[C@H]1O[C@@H](n2cnc3c(N)ncnc32)[C@H](O)[C@@H]1O)[C@H]1C[C@@H](CCc2nc3cc(C(C)(C)C)ccc3[nH]2)C1 [pinometostat]
Test: log2 fold change, soluble protein after heating vs DMSO (PISA); higher = thermal stabilisation; K562 cells, 10 uM, 30 min; active = over 0.2 and 3.5 SD of the protein, either way, in both replicates (recomputed)
Method in brief: (§1)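 Thermal stability values are relative to control samples and come from duplicates. They are expressed as log2 fold changes. For measurement, K562 cells (2×10^6 cells/mL) received 10 μM compound for 30 min, and aliquots were heated for 3 min over 48°C-58°C, pooled, and extracted at 4°C in PBS with 0.5% NP-40. Soluble protein, the supernatant after 21,000xg for 90 min, was quantified by TMTpro 16plex LC-MS/MS with equalised channel sums.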

Sequence of UniProt O94822 (O94822 whole entry, looked up): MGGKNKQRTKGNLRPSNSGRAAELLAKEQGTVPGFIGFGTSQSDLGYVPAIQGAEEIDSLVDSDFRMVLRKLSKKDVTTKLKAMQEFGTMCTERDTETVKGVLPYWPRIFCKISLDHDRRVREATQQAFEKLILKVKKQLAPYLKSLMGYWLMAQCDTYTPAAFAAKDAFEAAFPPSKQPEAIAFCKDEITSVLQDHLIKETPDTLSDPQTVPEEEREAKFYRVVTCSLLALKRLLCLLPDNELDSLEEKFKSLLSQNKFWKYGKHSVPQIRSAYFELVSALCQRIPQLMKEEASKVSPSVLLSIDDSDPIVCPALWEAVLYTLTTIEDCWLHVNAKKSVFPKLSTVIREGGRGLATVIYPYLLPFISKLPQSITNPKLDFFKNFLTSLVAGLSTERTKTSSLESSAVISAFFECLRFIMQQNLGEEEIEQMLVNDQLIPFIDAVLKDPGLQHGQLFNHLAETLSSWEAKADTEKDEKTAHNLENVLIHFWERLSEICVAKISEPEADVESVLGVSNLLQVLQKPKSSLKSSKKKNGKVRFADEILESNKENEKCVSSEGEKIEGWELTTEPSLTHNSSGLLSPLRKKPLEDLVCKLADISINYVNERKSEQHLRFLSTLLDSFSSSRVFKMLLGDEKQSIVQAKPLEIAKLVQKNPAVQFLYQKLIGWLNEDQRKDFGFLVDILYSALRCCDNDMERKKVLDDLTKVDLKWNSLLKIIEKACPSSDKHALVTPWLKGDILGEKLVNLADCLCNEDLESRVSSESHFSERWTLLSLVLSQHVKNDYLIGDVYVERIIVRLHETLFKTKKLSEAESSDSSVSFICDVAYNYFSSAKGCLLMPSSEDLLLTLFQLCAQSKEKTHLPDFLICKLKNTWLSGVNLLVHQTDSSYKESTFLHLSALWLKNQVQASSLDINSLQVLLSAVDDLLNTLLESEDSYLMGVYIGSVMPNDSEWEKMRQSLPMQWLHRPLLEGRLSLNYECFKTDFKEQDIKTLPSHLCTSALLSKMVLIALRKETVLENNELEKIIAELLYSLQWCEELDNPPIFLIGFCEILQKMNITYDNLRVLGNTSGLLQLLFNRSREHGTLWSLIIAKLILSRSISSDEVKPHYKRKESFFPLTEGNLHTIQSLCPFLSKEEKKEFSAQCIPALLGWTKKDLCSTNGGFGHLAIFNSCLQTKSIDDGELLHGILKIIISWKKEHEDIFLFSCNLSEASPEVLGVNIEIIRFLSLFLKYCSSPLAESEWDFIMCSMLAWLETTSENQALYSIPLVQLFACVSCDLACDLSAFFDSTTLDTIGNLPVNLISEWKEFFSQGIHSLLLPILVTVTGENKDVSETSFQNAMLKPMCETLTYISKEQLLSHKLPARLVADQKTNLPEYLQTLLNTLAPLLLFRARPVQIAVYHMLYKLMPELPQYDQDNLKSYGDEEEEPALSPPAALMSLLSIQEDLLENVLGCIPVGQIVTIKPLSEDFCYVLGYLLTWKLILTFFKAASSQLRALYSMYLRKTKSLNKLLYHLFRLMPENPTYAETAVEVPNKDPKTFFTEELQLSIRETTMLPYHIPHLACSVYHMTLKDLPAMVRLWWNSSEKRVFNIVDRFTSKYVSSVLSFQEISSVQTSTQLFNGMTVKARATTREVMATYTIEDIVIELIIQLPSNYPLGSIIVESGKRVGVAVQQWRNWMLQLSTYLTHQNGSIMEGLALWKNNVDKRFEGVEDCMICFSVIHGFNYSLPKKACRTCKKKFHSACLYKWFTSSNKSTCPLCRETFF
Sequence of UniProt Q9C0E8 (Q9C0E8 whole entry, looked up): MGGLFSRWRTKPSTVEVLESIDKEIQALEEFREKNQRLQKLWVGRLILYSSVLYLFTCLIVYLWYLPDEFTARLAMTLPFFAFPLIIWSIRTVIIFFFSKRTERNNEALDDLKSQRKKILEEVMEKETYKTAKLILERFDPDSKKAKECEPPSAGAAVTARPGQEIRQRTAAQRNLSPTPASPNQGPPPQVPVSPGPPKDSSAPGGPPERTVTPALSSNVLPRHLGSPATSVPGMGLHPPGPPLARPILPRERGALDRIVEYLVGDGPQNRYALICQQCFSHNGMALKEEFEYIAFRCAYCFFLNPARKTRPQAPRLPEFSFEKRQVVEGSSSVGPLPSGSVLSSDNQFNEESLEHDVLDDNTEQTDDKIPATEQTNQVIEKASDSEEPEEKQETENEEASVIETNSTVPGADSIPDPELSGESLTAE
Sequence of UniProt Q92604 (Q92604 whole entry, looked up): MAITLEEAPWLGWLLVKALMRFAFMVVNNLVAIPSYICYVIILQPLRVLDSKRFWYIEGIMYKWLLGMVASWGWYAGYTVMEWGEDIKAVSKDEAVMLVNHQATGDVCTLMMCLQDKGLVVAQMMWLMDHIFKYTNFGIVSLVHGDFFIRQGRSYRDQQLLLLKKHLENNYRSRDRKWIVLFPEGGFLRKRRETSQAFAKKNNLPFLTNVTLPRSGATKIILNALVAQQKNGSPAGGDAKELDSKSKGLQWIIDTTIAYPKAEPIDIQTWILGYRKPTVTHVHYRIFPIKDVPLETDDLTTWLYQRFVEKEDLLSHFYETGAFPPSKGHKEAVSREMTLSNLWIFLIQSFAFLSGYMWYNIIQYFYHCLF
Sequence of UniProt Q8IWB1 (Q8IWB1 whole entry, looked up): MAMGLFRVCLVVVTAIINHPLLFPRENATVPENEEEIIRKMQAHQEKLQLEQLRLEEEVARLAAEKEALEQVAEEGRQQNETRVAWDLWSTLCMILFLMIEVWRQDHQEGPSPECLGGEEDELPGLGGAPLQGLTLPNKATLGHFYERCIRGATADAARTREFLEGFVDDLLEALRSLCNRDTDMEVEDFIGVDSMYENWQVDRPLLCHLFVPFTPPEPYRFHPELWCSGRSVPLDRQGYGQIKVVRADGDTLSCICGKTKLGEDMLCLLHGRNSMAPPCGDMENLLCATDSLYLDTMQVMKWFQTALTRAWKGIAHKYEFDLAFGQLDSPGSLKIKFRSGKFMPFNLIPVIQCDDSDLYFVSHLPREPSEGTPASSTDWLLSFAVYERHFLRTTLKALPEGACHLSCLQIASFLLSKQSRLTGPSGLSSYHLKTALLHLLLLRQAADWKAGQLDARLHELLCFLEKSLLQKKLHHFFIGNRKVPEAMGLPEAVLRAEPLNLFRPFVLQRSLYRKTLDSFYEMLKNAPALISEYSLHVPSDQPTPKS
Sequence of UniProt Q9Y2U8 (Q9Y2U8 whole entry, looked up): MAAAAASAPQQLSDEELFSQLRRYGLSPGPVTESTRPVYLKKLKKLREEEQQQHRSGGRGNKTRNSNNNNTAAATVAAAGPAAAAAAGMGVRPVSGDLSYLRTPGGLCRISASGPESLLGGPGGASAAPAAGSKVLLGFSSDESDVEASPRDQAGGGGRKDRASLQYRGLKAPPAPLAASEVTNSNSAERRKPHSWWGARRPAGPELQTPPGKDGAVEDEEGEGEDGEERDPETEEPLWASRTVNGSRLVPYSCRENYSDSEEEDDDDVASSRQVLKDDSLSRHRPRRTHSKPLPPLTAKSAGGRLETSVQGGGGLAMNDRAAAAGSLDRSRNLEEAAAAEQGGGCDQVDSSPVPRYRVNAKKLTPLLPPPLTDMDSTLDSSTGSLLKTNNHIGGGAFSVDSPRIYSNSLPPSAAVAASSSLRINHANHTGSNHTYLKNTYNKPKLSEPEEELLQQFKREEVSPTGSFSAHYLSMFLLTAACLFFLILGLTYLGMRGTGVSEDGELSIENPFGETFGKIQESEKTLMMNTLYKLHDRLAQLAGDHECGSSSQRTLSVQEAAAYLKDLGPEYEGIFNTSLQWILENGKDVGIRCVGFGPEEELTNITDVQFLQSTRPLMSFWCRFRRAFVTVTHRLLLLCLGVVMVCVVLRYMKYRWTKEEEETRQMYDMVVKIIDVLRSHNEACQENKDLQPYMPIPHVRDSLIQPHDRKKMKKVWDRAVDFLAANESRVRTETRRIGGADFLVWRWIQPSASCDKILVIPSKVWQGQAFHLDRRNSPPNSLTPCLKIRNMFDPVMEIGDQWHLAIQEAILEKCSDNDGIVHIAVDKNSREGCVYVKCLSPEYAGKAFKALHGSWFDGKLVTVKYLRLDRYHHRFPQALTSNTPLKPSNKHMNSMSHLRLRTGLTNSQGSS
Sequence of UniProt Q9NYL2 (Q9NYL2 whole entry, looked up): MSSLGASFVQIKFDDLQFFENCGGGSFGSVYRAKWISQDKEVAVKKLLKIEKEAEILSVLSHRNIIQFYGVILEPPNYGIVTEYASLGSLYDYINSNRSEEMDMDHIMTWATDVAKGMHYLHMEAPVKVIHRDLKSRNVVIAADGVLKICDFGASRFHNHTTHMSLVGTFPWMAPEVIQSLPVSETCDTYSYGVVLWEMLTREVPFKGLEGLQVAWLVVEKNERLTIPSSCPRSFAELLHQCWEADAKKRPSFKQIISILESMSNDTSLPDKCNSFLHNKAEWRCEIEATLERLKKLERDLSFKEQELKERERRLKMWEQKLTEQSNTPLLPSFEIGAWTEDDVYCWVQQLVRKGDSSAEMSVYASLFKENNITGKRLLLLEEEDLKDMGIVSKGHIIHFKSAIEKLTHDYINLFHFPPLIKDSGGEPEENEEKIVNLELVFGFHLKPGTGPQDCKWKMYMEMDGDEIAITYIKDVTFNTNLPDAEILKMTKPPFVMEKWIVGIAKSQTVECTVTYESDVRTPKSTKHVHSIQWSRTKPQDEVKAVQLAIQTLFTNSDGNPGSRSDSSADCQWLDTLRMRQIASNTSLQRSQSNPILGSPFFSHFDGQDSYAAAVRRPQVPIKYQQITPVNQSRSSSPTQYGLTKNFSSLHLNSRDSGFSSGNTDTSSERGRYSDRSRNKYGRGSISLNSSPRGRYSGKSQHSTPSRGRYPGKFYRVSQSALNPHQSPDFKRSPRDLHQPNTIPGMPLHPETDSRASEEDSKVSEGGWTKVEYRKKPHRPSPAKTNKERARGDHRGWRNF
Sequence of UniProt Q96A72 (Q96A72 whole entry, looked up): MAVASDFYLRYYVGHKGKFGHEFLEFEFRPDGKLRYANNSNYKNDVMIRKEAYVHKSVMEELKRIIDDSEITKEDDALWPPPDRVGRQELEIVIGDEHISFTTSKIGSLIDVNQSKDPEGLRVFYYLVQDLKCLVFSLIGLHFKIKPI

Target | log2 fold change
MCUR1 (UniProt Q96AQ8) | -0.059
ITPRIP (UniProt Q8IWB1) | -0.005
MAP2K1 (UniProt Q02750) | -0.061
LPGAT1 (UniProt Q92604) | 0.013
LMNB1 (UniProt P20700) | 0.011
LTV1 (UniProt Q96GA3) | 0.249
MAIP1 (UniProt Q8WWC4) | -0.042
MIER1 isoform 12 (UniProt Q8N108) | -0.013
KCT2 (UniProt Q8NC54) | 0.009
KPNA4 (UniProt O00629) | -0.001
MAPK12 (UniProt P53778) | -0.004
LDLR (UniProt P01130) | -0.011
LMF2 (UniProt Q9BU23) | 0.008
LTN1 isoform 3 (UniProt O94822) | 0.098
LRPPRC (UniProt P42704) | 0
MAD2L1 (UniProt Q13257) | 0.031
LARP4B (UniProt Q92615) | 0.143
ILK (UniProt Q13418) | 0.083
LTO1 (UniProt Q8WV07) | -0.028
KIF3A (UniProt Q9Y496) | 0.051

Target | log2 fold change
MAP3K20 (UniProt Q9NYL2) | 0.099
MAGOHB (UniProt Q96A72) | -0.022
MAP3K4 isoform 2 (UniProt Q9Y6R4) | 0.014
LIMA1 isoform 4 (UniProt Q9UHB6) | 0.006
MAGEC2 (UniProt Q9UBF1) | -0.003
MAP2K3 isoform 3 (UniProt P46734) | -0.012
MAGEA9 (UniProt P43362) | 0.009
ILVBL (UniProt A1L0T0) | 0.066
MDN1 (UniProt Q9NU22) | -0.009
KIF21A isoform 4 (UniProt Q7Z4S6) | 0.144
LNPK (UniProt Q9C0E8) | -0.01
LRBA (UniProt P50851) | 0.008
LEMD3 (UniProt Q9Y2U8) | -0.026
LAMP2 (UniProt P13473) | -0.077
KLHDC4 (UniProt Q8TBB5) | 0.199
LBR (UniProt Q14739) | 0.211
KHDC4 (UniProt Q7Z7F0) | -0.001
MAP4K4 isoform 3 (UniProt O95819) | 0.046
LEMD2 (UniProt Q8NC56) | -0.014

Compound: CC1=C(C(CC(=O)N1)C2=CC=C(C=C2)C(F)(F)F)C(=O)NC3=C(C=C4C(=C3)C=NN4)F
Test: as above
Method in brief: as §1

Target | log2 fold change
MCUR1 (UniProt Q96AQ8) | 0.015
ITPRIP (UniProt Q8IWB1) | -0.001
MAP2K1 (UniProt Q02750) | 0.008
LPGAT1 (UniProt Q92604) | 0.037
LMNB1 (UniProt P20700) | 0.01
LTV1 (UniProt Q96GA3) | -0.005
MAIP1 (UniProt Q8WWC4) | -0.011
MIER1 isoform 12 (UniProt Q8N108) | 0.027
KCT2 (UniProt Q8NC54) | 0.035
KPNA4 (UniProt O00629) | 0.041
MAPK12 (UniProt P53778) | 0.207
LDLR (UniProt P01130) | 0.019
LMF2 (UniProt Q9BU23) | -0.018
LTN1 isoform 3 (UniProt O94822) | -0.007
LRPPRC (UniProt P42704) | 0.062
MAD2L1 (UniProt Q13257) | -0.004
LARP4B (UniProt Q92615) | 0
ILK (UniProt Q13418) | -0.005
LTO1 (UniProt Q8WV07) | 0.04
KIF3A (UniProt Q9Y496) | 0.087

Target | log2 fold change
MAP3K20 (UniProt Q9NYL2) | 0.073
MAGOHB (UniProt Q96A72) | -0.034
MAP3K4 isoform 2 (UniProt Q9Y6R4) | -0.033
LIMA1 isoform 4 (UniProt Q9UHB6) | 0.079
MAGEC2 (UniProt Q9UBF1) | -0.035
MAP2K3 isoform 3 (UniProt P46734) | 0.064
MAGEA9 (UniProt P43362) | 0.057
ILVBL (UniProt A1L0T0) | -0.013
MDN1 (UniProt Q9NU22) | 0.006
KIF21A isoform 4 (UniProt Q7Z4S6) | 0.01
LNPK (UniProt Q9C0E8) | 0.016
LRBA (UniProt P50851) | -0.005
LEMD3 (UniProt Q9Y2U8) | 0.068
LAMP2 (UniProt P13473) | -0.139
KLHDC4 (UniProt Q8TBB5) | -0.123
LBR (UniProt Q14739) | -0.036
KHDC4 (UniProt Q7Z7F0) | 0.008
MAP4K4 isoform 3 (UniProt O95819) | 0.107
LEMD2 (UniProt Q8NC56) | -0.051
